Experimental data taken from the supplement of paper PMC6555819.

Legend:
Assay in all cases: PBM binding z-score (relative to random genomic background probes); higher = stronger binding; sequences stand for … in GC…GCGATTGACAGCGTAGAATGAAGG
[1] = tested on: FXR:RXRa (NR concentration 270 nM, RXRa partner concentration 90 nM)
Procedure, shortened: (§1)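 The probes on custom Agilent 4×180K protein-binding microarrays were double-stranded, with 34-nt variable regions bearing direct-repeat seeds, single-nucleotide variants, half-site ablations and random human genomic background sequences. Incubation lasted 1 h with ligand-free nuclear receptor dimers in PBS pH 7.4, 2% milk, 0.02% Triton X-100, 1 mM DTT, 0.2 mg/mL BSA and 0.4 mg/ml salmon testes DNA. Antibodies against each partner (one per run) detected bound dimers, and fluorescence scans were regression-normalized. Binding z-scores take the random background probes as reference.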

[2] = tested on: LXRa:RXRa (NR concentration 270 nM, RXRa partner concentration 90 nM)
Procedure, shortened: as §1

[3] = tested on: LXRa homodimer (NR concentration 270 nM)
Procedure, shortened: as §1

[4] = tested on: LXRb:RXRa (NR concentration 270 nM, RXRa partner concentration 90 nM)
Procedure, shortened: as §1

[5] = tested on: LXRb homodimer (NR concentration 270 nM)
Procedure, shortened: as §1

[6] = tested on: PPARa:RXRa (NR concentration 270 nM, RXRa partner concentration 90 nM)
Procedure, shortened: as §1

[7] = tested on: PPARg:RXRa (NR concentration 180 nM, RXRa partner concentration 90 nM)
Procedure, shortened: as §1

[8] = tested on: PPARg:RXRa 270nM:90nM, anti-RXR (NR concentration 270 nM, RXRa partner concentration 90 nM)
Procedure, shortened: as §1

[9] = tested on: PPARg:RXRa 30nM:10nM, anti-RXR (NR concentration 30 nM, RXRa partner concentration 10 nM)
Procedure, shortened: as §1

[10] = tested on: PPARg:RXRa 90nM:30nM, anti-RXR (NR concentration 90 nM, RXRa partner concentration 30 nM)
Procedure, shortened: as §1

[11] = tested on: PPARg:RXRa DBDmut IVT, anti-RXR (DBD mutation: RXRa K156A/R161A, NR concentration 270 nM, RXRa partner concentration 90 nM)
Procedure, shortened: as §1

[12] = tested on: PPARg:RXRa IVT, anti-PPARg (NR concentration 270 nM, RXRa partner concentration 90 nM)
Procedure, shortened: as §1

[13] = tested on: PPARg DBDmut:RXRa IVT, anti-PPARg (DBD mutation: PPARg1 K132A/R137A, NR concentration 270 nM, RXRa partner concentration 90 nM)
Procedure, shortened: as §1

[14] = tested on: PPARg DBDmut IVT, anti-PPARg (DBD mutation: PPARg1 K132A/R137A, NR concentration 270 nM)
Procedure, shortened: as §1

[15] = tested on: PPARg homodimer (NR concentration 180 nM)
Procedure, shortened: as §1

[16] = tested on: PXR:RXRa (NR concentration 270 nM, RXRa partner concentration 90 nM)
Procedure, shortened: as §1

[17] = tested on: PXR homodimer (NR concentration 270 nM)
Procedure, shortened: as §1

[18] = tested on: RARa:RXR (NR concentration 270 nM, RXRa partner concentration 90 nM)
Procedure, shortened: as §1

[19] = tested on: RARa homodimer (NR concentration 270 nM)
Procedure, shortened: as §1

[20] = tested on: RARb:RXRa (NR concentration 270 nM, RXRa partner concentration 90 nM)
Procedure, shortened: as §1

## GCTTGTAGATCAAGGTTAAGATAGACTAAGCTAA
[1]
  PBM binding z-score: 0.296
[2]
  PBM binding z-score: 1.56
[3]
  PBM binding z-score: -0.0877
[4]
  PBM binding z-score: 0.529
[5]
  PBM binding z-score: -0.803
[6]
  PBM binding z-score: 1.66
[7]
  PBM binding z-score: 1.17
[8]
  PBM binding z-score: 2.1
[9]
  PBM binding z-score: 0.465
[10]
  PBM binding z-score: 1.81
[11]
  PBM binding z-score: 1.44
[12]
  PBM binding z-score: 1.14
[13]
  PBM binding z-score: 0.0148
[14]
  PBM binding z-score: -0.396
[15]
  PBM binding z-score: 0.519
[16]
  PBM binding z-score: 0.536
[17]
  PBM binding z-score: 0.00293
[18]
  PBM binding z-score: 0.825
[19]
  PBM binding z-score: -0.522
[20]
  PBM binding z-score: 0.938

## AGTCAAAGTTCAGGACGAGTTAACGTAAAGCACG
[1]
  PBM binding z-score: 3.79
[2]
  PBM binding z-score: 3.99
[3]
  PBM binding z-score: 1.02
[4]
  PBM binding z-score: 1.9
[5]
  PBM binding z-score: 0.173
[6]
  PBM binding z-score: 3.38
[7]
  PBM binding z-score: 4.32
[8]
  PBM binding z-score: 4.63
[9]
  PBM binding z-score: 2.21
[10]
  PBM binding z-score: 4.17
[11]
  PBM binding z-score: -0.151
[12]
  PBM binding z-score: 1.53
[13]
  PBM binding z-score: 0.0233
[14]
  PBM binding z-score: 0.458
[15]
  PBM binding z-score: 1.18
[16]
  PBM binding z-score: 3.59
[17]
  PBM binding z-score: 1.43
[18]
  PBM binding z-score: 2.4
[19]
  PBM binding z-score: 1.1
[20]
  PBM binding z-score: 4.21

## CCTGGTTGGTCAAGGTCACACACGCTATAGGTAC
[1]
  PBM binding z-score: 4.28
[2]
  PBM binding z-score: 4.07
[3]
  PBM binding z-score: 2.43
[4]
  PBM binding z-score: 3.92
[5]
  PBM binding z-score: 1.12
[6]
  PBM binding z-score: 4.3
[7]
  PBM binding z-score: 2.92
[8]
  PBM binding z-score: 3.15
[9]
  PBM binding z-score: 1.15
[10]
  PBM binding z-score: 2.22
[11]
  PBM binding z-score: 1.12
[12]
  PBM binding z-score: 3.26
[13]
  PBM binding z-score: 0.676
[14]
  PBM binding z-score: 0.0653
[15]
  PBM binding z-score: 3.15
[16]
  PBM binding z-score: 4.44
[17]
  PBM binding z-score: 2.85
[18]
  PBM binding z-score: 4.78
[19]
  PBM binding z-score: 2.07
[20]
  PBM binding z-score: 4.41

## CCTAGTTGGTCAGGAGGTCACACCCCGGATATGA
[1]
  PBM binding z-score: 3.53
[2]
  PBM binding z-score: 3.05
[3]
  PBM binding z-score: 2.07
[4]
  PBM binding z-score: 3.15
[5]
  PBM binding z-score: 0.855
[6]
  PBM binding z-score: 3.98
[7]
  PBM binding z-score: 2.86
[8]
  PBM binding z-score: 3.57
[9]
  PBM binding z-score: 1.05
[10]
  PBM binding z-score: 3.09
[11]
  PBM binding z-score: 1.1
[12]
  PBM binding z-score: 3.66
[13]
  PBM binding z-score: 0.426
[14]
  PBM binding z-score: 0.108
[15]
  PBM binding z-score: 3.14
[16]
  PBM binding z-score: 4.1
[17]
  PBM binding z-score: 1.16
[18]
  PBM binding z-score: 4.24
[19]
  PBM binding z-score: 2.03
[20]
  PBM binding z-score: 3.71

## ATATGTAGGTTACAACCGGGTCATTCAGGCTATG
[1]
  PBM binding z-score: 2.4
[2]
  PBM binding z-score: 4.01
[3]
  PBM binding z-score: 1.33
[4]
  PBM binding z-score: 2.93
[5]
  PBM binding z-score: 0.715
[6]
  PBM binding z-score: 4.68
[7]
  PBM binding z-score: 5.74
[8]
  PBM binding z-score: 5.17
[9]
  PBM binding z-score: 3.03
[10]
  PBM binding z-score: 4.61
[11]
  PBM binding z-score: 7.11
[12]
  PBM binding z-score: 7.41
[13]
  PBM binding z-score: 3.31
[14]
  PBM binding z-score: 2.35
[15]
  PBM binding z-score: 2.21
[16]
  PBM binding z-score: 3.88
[17]
  PBM binding z-score: 1.71
[18]
  PBM binding z-score: 3.96
[19]
  PBM binding z-score: 0.487
[20]
  PBM binding z-score: 2.36

## CAAACTAGGGCAAAGGTCAAAGTCGAGCCAACCA
[1]
  PBM binding z-score: 7.07
[2]
  PBM binding z-score: 6.32
[3]
  PBM binding z-score: 4.3
[4]
  PBM binding z-score: 6.01
[5]
  PBM binding z-score: 1.82
[6]
  PBM binding z-score: 7.48
[7]
  PBM binding z-score: 13.2
[8]
  PBM binding z-score: 10.9
[9]
  PBM binding z-score: 12.2
[10]
  PBM binding z-score: 12.5
[11]
  PBM binding z-score: 7.98
[12]
  PBM binding z-score: 8.53
[13]
  PBM binding z-score: 3.73
[14]
  PBM binding z-score: 2.63
[15]
  PBM binding z-score: 4.12
[16]
  PBM binding z-score: 5.98
[17]
  PBM binding z-score: 1.29
[18]
  PBM binding z-score: 7.53
[19]
  PBM binding z-score: 1.54
[20]
  PBM binding z-score: 5.15

## ATCGATAGGTCGTGAGGTGAGTATACAGAAAGGC
[1]
  PBM binding z-score: 1.25
[2]
  PBM binding z-score: 1.3
[3]
  PBM binding z-score: -0.0722
[4]
  PBM binding z-score: 1.07
[5]
  PBM binding z-score: 0.187
[6]
  PBM binding z-score: 2.43
[7]
  PBM binding z-score: 1.32
[8]
  PBM binding z-score: 1.08
[9]
  PBM binding z-score: 0.506
[10]
  PBM binding z-score: 0.989
[11]
  PBM binding z-score: -0.14
[12]
  PBM binding z-score: 1.35
[13]
  PBM binding z-score: 1
[14]
  PBM binding z-score: 0.371
[15]
  PBM binding z-score: 0.792
[16]
  PBM binding z-score: 1
[17]
  PBM binding z-score: 0.158
[18]
  PBM binding z-score: 1.94
[19]
  PBM binding z-score: 0.167
[20]
  PBM binding z-score: 1.97
